Assay outcomes as filed in PubChem BioAssay.
CBFb-RUNX1 inh: qHTS Assay for Compounds Blocking the Interaction Between CBF-beta and RUNX1 for the Treatment of Acute Myeloid Leukemia | Runt-related transcription factor 1 (Homo sapiens) + Core-binding factor subunit beta … | AlphaScreen CBFb-His/RUNX1-biotin binding, biochemical | Potency, µM (top dose mostly 59.8 µM), without a hit: at the top dose activity, negative = inhibition, usual class: inhibitors | 230,000 tested, under 10 active | AID 1477, 2009; further: % of control where 0% means no effect
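Bead-based AlphaScreen assay; binding partners His-tagged CBF-beta and biotinylated RUNX1 at 30 nM each. Compound exposure 15 min after a 20-min protein preincubation; bead step 90 min; all steps at room temperature.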
KCNH2 3.1 inh: qHTS for Inhibitors of KCHN2 3.1: Mutant qHTS; AID 720553, 2013; Potassium voltage-gated channel subfamily H member 2, brain isoform KCNH2 3.1 (human); activity change, % (tested at about 1.8 µM); 340,000 tested, 0.95% active; U2OS KCNH2 3.1, thallium flux FluxOr; active compounds read low;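 active means maximum activity change below -70%; inconclusive means maximum activity change from -70% to -50%; inactive means maximum activity change above -50%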;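 further: thallium influx rate constant from kinetic fluorescence after stimulation buffer; on the % scale 0 is the no-effect control and ±100 the full control effect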
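Kinetic fluorescence (2 min after stimulation buffer) measures Tl+ influx through KCNH2 3.1 expressed by viral transduction in U2OS cells; the rate constant is normalized against DMSO controls serving as positive and negative references.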
KCNH2 WT inh: qHTS for Inhibitors of KCHN2 3.1: Wildtype qHTS | AID 720551, 2013 | activity change, % at 1.84 µM | 340,000 tested, 0.37% active | U2OS, BacMam KCNH2, thallium flux FluxOr; active compounds read low;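 active means maximum activity change below -70%; inconclusive means maximum activity change between -70% and -50%; inactive means maximum activity change above -50%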; further: on the % scale 0 is the no-effect control and ±100 the full control effect
Target sequence (Q12809 whole entry, looked up): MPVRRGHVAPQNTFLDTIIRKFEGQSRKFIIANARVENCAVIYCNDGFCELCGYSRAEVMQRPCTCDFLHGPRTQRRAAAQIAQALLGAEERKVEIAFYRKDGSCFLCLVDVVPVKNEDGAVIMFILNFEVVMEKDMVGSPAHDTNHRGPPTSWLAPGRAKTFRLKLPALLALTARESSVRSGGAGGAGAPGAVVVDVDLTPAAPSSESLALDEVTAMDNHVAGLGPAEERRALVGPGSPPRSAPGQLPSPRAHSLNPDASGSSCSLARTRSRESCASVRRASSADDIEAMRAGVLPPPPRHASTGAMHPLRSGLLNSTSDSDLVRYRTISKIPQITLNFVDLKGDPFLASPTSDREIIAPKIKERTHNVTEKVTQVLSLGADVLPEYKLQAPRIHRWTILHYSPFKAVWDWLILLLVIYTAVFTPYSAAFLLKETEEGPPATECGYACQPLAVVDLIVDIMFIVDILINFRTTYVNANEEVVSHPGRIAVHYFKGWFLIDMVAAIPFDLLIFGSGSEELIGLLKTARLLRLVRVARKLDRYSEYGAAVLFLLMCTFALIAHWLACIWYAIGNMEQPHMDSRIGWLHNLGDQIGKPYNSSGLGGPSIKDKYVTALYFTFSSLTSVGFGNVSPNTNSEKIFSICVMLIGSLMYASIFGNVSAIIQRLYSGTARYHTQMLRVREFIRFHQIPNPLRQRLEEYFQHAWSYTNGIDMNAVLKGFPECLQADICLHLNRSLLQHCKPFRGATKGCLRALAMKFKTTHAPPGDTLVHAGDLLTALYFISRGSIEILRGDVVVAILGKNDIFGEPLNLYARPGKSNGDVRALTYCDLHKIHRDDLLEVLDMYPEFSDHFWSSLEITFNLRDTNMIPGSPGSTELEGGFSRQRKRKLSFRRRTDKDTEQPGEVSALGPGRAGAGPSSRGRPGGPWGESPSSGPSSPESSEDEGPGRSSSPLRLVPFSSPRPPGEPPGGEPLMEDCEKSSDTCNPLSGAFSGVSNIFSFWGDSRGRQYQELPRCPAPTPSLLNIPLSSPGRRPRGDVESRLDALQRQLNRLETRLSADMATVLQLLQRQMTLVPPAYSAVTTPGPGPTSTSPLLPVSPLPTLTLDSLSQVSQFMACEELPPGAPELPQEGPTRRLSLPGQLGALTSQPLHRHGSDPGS
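U2OS cells transduced with wild-type KCNH2 virus are loaded with FluxOr dye for 45 min, and thallium flux is measured in kinetic reads before and after stimulation buffer. Rate constants are normalized to DMSO controls.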
VDR inh: Inhibitors of the vitamin D receptor (VDR): qHTS. 400,000 tested, 0.93% active. VDR-SRC2-3 peptide fluorescence polarization, 2 h. AID 504847, 2011. Potency, µM, without a hit: max response, negative = inhibition, hits mostly inhibitors; further: potency means the concentration at half of the fitted maximal effect; on the % scale 0 is the no-effect control and ±100 the full control effect
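Fluorescence polarization assay of small-molecule disruption of VDR binding to coregulator peptide SRC2-3. Compounds and controls pin-transferred, then read after 2 h incubation at ambient room temperature.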
MBNL1 CUG block: qHTS Assay for Inhibitors of MBNL1-poly(CUG) RNA binding; TR-FRET MBNL1-His/biotin-(CUG)12 binding, 665/545 ratio; Potency, µM (titrated, usually from 57.5 µM), for the others: top-dose activity change, negative = inhibition, most hits filed as inhibitors; 280,000 tested, 0.036% active; active means well fitted inhibition curve with a large enough effect in the signal ratio, with a control signal flat, not every such curve was filed as active; inconclusive means small, poorly fitted or top-dose-only effect, or effect the other way, or a change in a side signal; inactive means no such curve, though single readings can be large or run the other way; the % refers to the signal ratio; further: potency means the concentration at half of the fitted maximal effect; on the % scale 0 is the no-effect control and ±100 the full control effect
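Ratiometric TR-FRET (665 over 545 nm, excitation 340 nm) tracks disruption of MBNL1-His/biotin-(CUG)12 complex after 60 min at room temperature, with compounds at 92 nM to 58 uM final.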
PLK1 PBD block: qHTS for Inhibitors of PLK1-PDB (polo-like kinase 1 - polo-box domain): Primary Screen. Serine/threonine-protein kinase PLK1 (Homo sapiens), P53350. Potency, µM, for the others: max response, negative = inhibition, most hits filed as inhibitors. 360,000 tested, 2.8% active. Plk1 PBD binding of FITC phosphopeptide, fluorescence polarization; further: potency means the concentration at half of the fitted maximal effect; series mostly up to about 57 µM; on the % scale 0 is the no-effect control and ±100 the full control effect; nearly all actives have a fitted effect of over 65% in size
An asterisk follows results filed as active; ? = inconclusive; / = no result given; [ ] = remark or other dose. The list is not random: actives were taken first. Their share in the collection is about 3.8%. Unless noted, the call rests on the fitted dose curve; in most records, active means well fitted curve in the direction sought with a large enough effect; inconclusive means small, poorly fitted or top-dose-only effect, or another doubt; inactive means no such curve, though single readings can be large; an effect the other way counts as inactive or inconclusive.

SMILES	CBFb-RUNX1 inh	KCNH2 3.1 inh	KCNH2 WT inh	VDR inh	MBNL1 CUG block	PLK1 PBD block
O=C(O)c1ccccc1C(=O)Nc1ccccc1	-2%	9	14	17%	2%	0%
CC1CCc2c(sc(NC(=O)C3CCCO3)c2C#N)C1 (centres undefined)	11%	1	6	-24%	-2%	-17%
Cc1ccc(S(=O)(=O)/N=C2/NC(=O)/C(=C\c3cc(Br)cc(Br)c3O)S2)cc1	/	23	-3	50µM*	17%	19%
COCCSc1nc2c(c(=O)[nH]c(=O)n2C)n1CCCc1ccccc1	/	11	-9	?	-4%	21µM*
CCCCC(=O)N(c1ccc(C(=O)O)cc1)c1nc(-c2ccc(Cl)cc2)c(CC)s1	4%	26	/	-18%	1%	27µM*
c1ccc(N2CCN(c3ccc4nncn4n3)CC2)nc1	4%	-184*	19	-11%	13%	-1%
Cc1cc2c(n1-c1ccc(C(=O)NCc3cccc(Br)c3)cc1)CCC(C)C2 (centres undefined)	/	/	/	-3%	/	/
O=C(C1CCCN(S(=O)(=O)c2cccc3nsnc23)C1)N1CCN(c2ccccc2)CC1 (centres undefined)	/	/	/	-3%	/	/
CCSc1ccccc1C(=O)Nc1ccc(-c2nc3ccccc3s2)c(O)c1	/	/	/	7%	/	/
COc1ccc(-c2cc(=S)ss2)cc1	/	/	/	40µM*	/	/
CC(=O)N(C)c1ccc(OCC(O)Cn2c3ccc(Cl)cc3c3cc(Cl)ccc32)cc1 (centres undefined)	10%	-29	-76*	-4%	-2%	0%
CC(C)c1ccc(NC(=O)C2CCN(c3ncnc4c3nc3n4CCCCC3)CC2)cc1	/	1	-2	-21%	3%	30µM*
c1ccc(SSc2ccccn2)nc1	/	-4	-5	3.2µM*	/	0.67µM*
COc1cccc(-c2cncnc2Nc2ccc(F)cc2)c1	/	/	/	50µM*	/	/
CCN(CC)c1cc(C)c2cc(NC(=O)/C=C/c3ccccc3OC(C)C)ccc2n1	/	/	/	-24%	/	/
CCOc1ccc(N(CC(=O)NC2CCCCCC2)S(=O)(=O)c2c(C)noc2C)cc1	4%	-11	-1	-5%	-2%	-14%
COc1ccc2oc(=O)cc(CN3CCN(c4ccccc4F)CC3)c2c1	/	/	/	12%	/	/
COC(=O)[C@@]1(Cc2ccccc2)[C@@H]2[C@@H](CC(=O)[C@H]2CC(=O)C(=O)N(C)C)CN1C(=O)c1ccccc1	4%	/	/	/	/	/
CCOc1ccc2nc(NC(=S)N(C)C)sc2c1	-4%	21	-7	-23%	6%	19µM*
COc1ccc(C2C(=O)N(C3CCCCC3)CC(=O)N2CCc2ccc(C)cc2)cc1OC (centres undefined)	/	/	/	14%	/	/
CC(C)c1cc(-c2nc(-c3ccc(Cl)cc3)no2)n[nH]1	/	/	/	2%	/	/
CCCCC[C@H](O)/C=C/C=C\C/C=C\CCCCC(=O)O	4%	/	/	12%	/	/
COC(=O)CSCc1nc2ccccc2[nH]c1=O	-1%[2.36 µM]	-12	11	?	43%	12µM*
O=C1NC2(O)C(=O)c3ccccc3C2(O)N1 (centres undefined)	0%	-4	3	5%	-7%	-2%
Cc1ccc(S(=O)(=O)c2nc(S(=O)(=O)c3ccc(C)cc3)c(NCCCOC(C)C)s2)cc1	/	/	/	0%	/	/
SMILES	CBFb-RUNX1 inh	KCNH2 3.1 inh	KCNH2 WT inh	VDR inh	MBNL1 CUG block	PLK1 PBD block
Cc1ccc(Nc2nnns2)cc1	1%	-18	9	79µM*	15%	24µM*
CCOc1ccc(C(=O)Nc2nnc(S(=O)(=O)N(CC)c3ccccc3C)s2)cc1	/	/	/	3%	/	/
CC(=O)c1cc(NC(=O)c2ccc(C)cc2)c(=O)oc1C	-18%	24	4	?	17%	11µM*
O=C(c1ccccc1)c1ccc(OCC(O)CNCc2ccc(F)cc2)cc1 (centres undefined)	/	-29	42	-4%	10%	3%
COc1ccc(C(CCNCc2ccc(N(C)C)cc2)c2ccccc2OC)cc1 (centres undefined)	/	-5	-99*	-18%	3%	-19%
O=[N+]([O-])c1ccc(S(=O)(=O)Nc2nc(-c3ccccc3)cs2)cc1	/	4	3	-1%	12%	?
C#CC[N+]1(CC#Cc2ccccc2)CCCCC1	-3%	3	-1	1%	-4%	-2%
CC(=O)Nc1cc(O)c2nonc2c1O	/	/	/	4.5µM*	/	/
O=c1[nH]c(Cc2ccc(F)cc2)nc2scc(-c3ccc(F)cc3)c12	2%	-27	3	?	85%	6µM*
O=C1C(=Cc2ccncc2)CCCc2ccccc21	/	6	-8	/	/	-9%
O=C(c1cncc(Br)c1)N1CCN(S(=O)(=O)c2ccccc2C(F)(F)F)CC1	/	-23	-5	?	-5%	21µM*
Cc1ccc2c(=O)c(C(=O)c3ccccc3)cn(CC(=O)NCc3ccccc3)c2n1	/	/	/	13%	/	/
CC(C)(C)c1cc(CNC2CS(=O)(=O)C[C@@H]2O)cc(C(C)(C)C)c1O (some centres undefined)	2%	1	6	50µM*	7%	?
Cc1c(C(=O)N2CCN(c3ccc([N+](=O)[O-])cc3)CC2)oc2ccccc12	/	-73*	-18	-12%	/	-8%
Cc1cc(C)cc(N(CC(=O)Nc2ccc(Br)cc2)S(=O)(=O)c2c(C)[nH]c(=O)[nH]c2=O)c1	/	-109*	-24	11%	-3%	-6%
COC(=O)CN1C(c2ccc(OC)cc2)=Nc2ccc(Cl)cc2C1c1ccccc1 (centres undefined)	-7%	-96*	9	-13%	-10%	-2%
CN(C)c1ccc(N=Nc2ccccc2C(=O)OCC(=O)N2CCCC2)cc1	?	-83*	-26	13%	?	3%
